Data from PubChem BioAssay (NCATS).
Inconclusive results are not listed. Calls of active or inactive are those of the source. Calls come from the whole dose curve; as a rule, active = well fitted inhibition curve with a large enough effect; inconclusive = small, poorly fitted or top-dose-only effect; inactive = flat fitted curve, though single readings scatter. Where a SMILES comes first, the peptide text is derived from it. [ ]: non-standard residue; d: D form. ξ: configuration not given here. ξLac(3-iPr) = CC(C)CC(O)C(=O)O; NMeV = CN[CH](C(=O)O)C(C)C; βAla = NCCC(=O)O

Columns and labels:
[1] = tested on: CRL-7250; assay: Cytotoxic Profiling of Annotated Libraries Using Quantitative High-Throughput Screening (AID 1296008); details: Five cell lines viability, CellTiter-Glo ATP luminescence, 48-72 h; max response: stronger effect = lower value; for max response: % is set by controls: 0 for no effect and ±100 for the full control effect
Summary of the method: (§1)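 Compounds were pin-transferred onto cells and incubated 48 or 72 hr at 37 degree Celsius, 95% humidity. CellTiter-Glo was added, plates sat 10 min at room temperature, then ATP-coupled luminescence was imaged as the viability read-out.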

[2] = tested on: HEK293; assay: as above; details: Five cell lines viability, CellTiter-Glo ATP luminescence, 48-72 h; max response: stronger effect = lower value
Summary of the method: as §1

[3] = tested on: KB-3-1; assay: as above; details: Five cell lines viability, CellTiter-Glo ATP luminescence, 48-72 h; max response: stronger effect = lower value
Summary of the method: as §1

[4] = tested on: SC27B; assay: qHTS profiling for inhibitors of Plasmodium falciparum proliferation (AID 504749); details: P. falciparum in erythrocytes, SYBR Green DNA, 72 h
Summary of the method: (§2)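 Parasite proliferation within erythrocytes, 72 h exposure. Endpoint: SYBR Green I fluorescence after overnight lysis at room temperature. Controls: 0.29 uM artemisinin, DMSO.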

[5] = tested on: TAB109; assay: as above; details: P. falciparum in erythrocytes, SYBR Green DNA, 72 h
Summary of the method: as §2

[6] = tested on: TAB113; assay: as above; details: P. falciparum in erythrocytes, SYBR Green DNA, 72 h
Summary of the method: as §2

[7] = tested on: TAB165; assay: as above; details: P. falciparum in erythrocytes, SYBR Green DNA, 72 h
Summary of the method: as §2

[8] = tested on: W2; assay: as above; details: P. falciparum in erythrocytes, SYBR Green DNA, 72 h
Summary of the method: as §2

[9] = tested on: HaCat; assay: Cytotoxic Profiling of Annotated Libraries Using Quantitative High-Throughput Screening (AID 1296008); details: Five cell lines viability, CellTiter-Glo ATP luminescence, 48-72 h; max response: stronger effect = lower value; for max response: % is set by controls: 0 for no effect and ±100 for the full control effect
Summary of the method: as §1
Note: nearly all actives have a fitted effect of over 60% in size.
Potency is the fitted concentration of half-maximal effect.

CC(=O)OC1C(=O)C2(C)C(O)CC3OCC3(OC(C)=O)C2C(OC(=O)c2ccccc2)C2(O)CC(OC(=O)C(O)C(NC(=O)c3ccccc3)c3ccccc3)C(C)=C1C2(C)C (stereo not given)
active: Potency [1] 58 nM | Potency [2] 7.3 nM | Potency [3] 8.2 nM

COc1ccc(CC2C(=O)NC(C)C(=O)N(C)C3Cc4ccc(cc4)Oc4cc(ccc4OC4OC(CO)C(O)C(O)C4O)CC(C(=O)NC(C)C(=O)NC(C)C(=O)N2C)N(C)C3=O)cc1 (stereo not given)
active: Potency [1] 87.3 nM | Potency [2] 55.1 nM | Potency [3] 138 nM

Cc1cc(O)c(-c2ccc([C@@H](C)CN(C)C)cc2)c2c1[nH]c(=O)c1sccc12
active: Potency [1] 116 nM | Potency [2] 25.9 nM | Potency [3] 46.1 nM

CC[C@H](CO)Nc1nc(NCc2ccc(-c3ccccn3)cc2)c2ncn(C(C)C)c2n1
active: Potency [1] 92 nM | Potency [2] 206 nM | Potency [3] 116 nM

CC[C@]1(O)CC2CN(CCc3c([nH]c4ccccc34)[C@@](C(=O)OC)(c3cc4c(cc3OC)N(C)[C@H]3[C@@](O)(C(=O)OC)[C@H](OC(C)=O)[C@]5(CC)C=CCN6CC[C@]43[C@@H]65)C2)C1 (stereo not given in full)
inactive: max response [9] 4.47%
active: Potency [4] 3550 nM | Potency [5] 1000 nM | Potency [6] 3980 nM | Potency [7] 2000 nM | Potency [8] 478 nM | Potency [1] 259 nM | Potency [2] 65.1 nM | Potency [3] 36.6 nM

CC1(C)CCCC2(C)C(C(=O)O)=CCC12 (stereo not given)
inactive: max response [1] -16.1% | max response [2] -1.36% | max response [3] -0.0594%

CC(=O)NCC(=O)N1C2CCC1c1cc(Nc3ncc(C(F)(F)F)c(NC4CCC4)n3)ccc12 (stereo not given)
active: Potency [1] 1640 nM | Potency [2] 2590 nM | Potency [3] 1030 nM

CC#CC(=O)N1CCC[C@H]1c1nc(-c2ccc(C(=O)Nc3ccccn3)cc2)c2c(N)nccn12
inactive: max response [1] -4.15% | max response [2] -0.695% | outcome [3]

CC(=O)c1ccc(O[C@@H]2O[C@H](CO)[C@@H](O)[C@H](O)[C@H]2O)cc1
inactive: max response [1] -8.35% | max response [2] -8.37% | max response [3] 2.85%

CO[C@@H](C)Cn1c(=O)n(C)c2cnc3ccc(-c4cncc(C(C)(C)O)c4)cc3c21
active: Potency [1] 82 nM | Potency [2] 231 nM | Potency [3] 651 nM

CC1OC(O[C@H]2CC[C@@]3(C)C(CC[C@]4(C)C3CC=C3C5CC(C)(C)CC[C@]5(C(=O)OC5OC(CO)C(OC6OC(COC7OCC(O)C(O)C7O)C(O)C(O)C6O)C(O)C5O)CC[C@]34C)C2(C)C)C(O)C(O)C1OC1OCC(OC2OCC(O)C(O)C2O)C(O)C1O (stereo not given in full)
inactive: max response [1] -5.53% | max response [2] 1.98% | outcome [3]

COC(=O)C1=CO[C@@H](O[C@@H]2O[C@H](CO)[C@@H](O)[C@H](O)[C@H]2O)[C@@H]2C(CO)=CC[C@]12O
inactive: max response [1] -2.05% | outcome [2] | max response [3] 9.91%

C[C@@H]1O[C@@H](O[C@H]2[C@H](OC(=O)[C@]34CCC(C)(C)C[C@H]3C3=CCC5[C@@]6(C)C[C@H](O)[C@H](O[C@@H]7O[C@H](CO)[C@@H](O)[C@H](O)[C@H]7O)[C@@](C)(CO)C6[C@H](O)C[C@@]5(C)[C@]3(C)C[C@H]4O)OC[C@H](O)[C@@H]2O)[C@H](O)[C@H](O)[C@H]1O[C@@H]1OC[C@@H](O)[C@H](O[C@H]2OC[C@](O)(CO)[C@H]2O)[C@H]1O (stereo not given in full)
inactive: outcome [1] | max response [2] 3.89% | max response [3] 3.95%

CC(C)=CCC[C@](C)(O[C@@H]1O[C@H](CO)[C@@H](O)[C@H](O)[C@H]1O)[C@H]1CC[C@]2(C)[C@@H]1[C@H](O)CC1[C@@]3(C)CC[C@H](O)C(C)(C)C3[C@@H](O[C@@H]3O[C@H](CO)[C@@H](O)[C@H](O)[C@H]3O[C@@H]3OC[C@@H](O)[C@H](O)[C@H]3O)C[C@]12C (stereo not given in full)
inactive: max response [1] -28% | max response [2] -0.716% | max response [3] -9.18%

Cc1c2cc(c(C(=O)O)c1C)OC1OC(C(O)C(O)C1O)C(O)C(O)C1OC(O2)C(O)C(O)C1O (stereo not given)
inactive: max response [1] -20.3% | max response [2] -0.813% | outcome [3]

CC(C)CC1OC(=O)C2CCCN2C(=O)CCNC(=O)C(Cc2ccccc2)NC(=O)C(C(C)C)N(C)C(=O)C(C(C)C)N(C)C1=O (stereo not given) (cyclo([ξLac(3-iPr)][NMeV][NMeV]F[βAla]P); configuration not given here)
inactive: max response [1] 2.18% | max response [2] 4% | max response [3] 3.73%

c1cc(OCCCN2CCCCC2)ccc1CN1CCCCC1
inactive: max response [1] -3.26% | max response [2] -18.4% | max response [3] -5.63%

O=C1CSc2ccccc2N1Cc1cccc(C(F)(F)F)c1
inactive: max response [1] -9.14% | max response [2] -20.3% | max response [3] -14%

C/C=C(\C)C(=O)OCC1OC(OC2OC(COC(=O)/C(C)=C/C)C(OC3OC(CO)C(OC(=O)/C(C)=C/C)C(OC(=O)/C(C)=C/C)C3O)C(O)C2O)C(O)C(O)C1OC1OC(CO)C(OC(=O)/C(C)=C/C)C(OC(=O)/C(C)=C/C)C1O (stereo not given)
inactive: max response [1] -8.02% | max response [2] -7.34% | max response [3] -4.08%

CC1C=CC2CCCCC2C1CCC1CC(O)CC(=O)O1 (stereo not given)
inactive: max response [1] -5.84% | outcome [2] | max response [3] 3.85%

C[C@@H]1O[C@@H](O[C@H]2[C@H](O[C@H]3[C@H](O[C@H]4CC[C@@]5(C)C(CC[C@]6(C)C5CC=C5[C@@H]7CC(C)(C)C[C@@H](O)[C@]7(C)CC[C@]56C)[C@@]4(C)CO)O[C@H](C(=O)O)[C@@H](O)[C@@H]3O)OC[C@H](O)[C@@H]2O)[C@H](O)[C@H](O)[C@H]1O (stereo not given in full)
inactive: max response [1] -3.42% | max response [2] -4.78% | max response [3] -1.37%

COC(=O)CCc1cc2ccoc2c(OC)c1O[C@@H]1O[C@H](CO)[C@@H](O)[C@H](O)[C@H]1O
inactive: max response [1] -7.38% | max response [2] -10.4% | outcome [3]

CCOCCn1nc(CC)c2nc(N3CCC(C(=O)O)CC3)nc(Nc3cc(C)ccn3)c21
inactive: max response [1] -0.41% | max response [2] -20% | max response [3] -10.2%

CCC(O)C(C)C1CCC(C(C)C(=O)O)O1 (stereo not given)
inactive: outcome [1] | max response [2] -7.28% | max response [9] 3.27% | outcome [3]

C[C@@H]1O[C@@H](O[C@H]2[C@H](OC(=O)[C@]34CCC(C)(C)C[C@H]3C3=CCC5[C@@]6(C)CC[C@H](O[C@@H]7O[C@H](C(=O)O)[C@@H](O)[C@H](O)[C@H]7O[C@@H]7O[C@H](CO)[C@H](O)[C@H](O)[C@H]7O)[C@@](C)(C=O)C6CC[C@@]5(C)[C@]3(C)C[C@H]4O)O[C@H](C)[C@H](O[C@@H]3O[C@H](C)[C@H](O)[C@H](O)[C@H]3O)[C@@H]2O)[C@H](O)[C@H](O)[C@H]1O[C@@H]1OC[C@@H](O)[C@H](O[C@@H]2O[C@H](CO)[C@@H](O)[C@H](O)[C@H]2O)[C@H]1O (stereo not given in full)
inactive: max response [1] -5.26% | max response [2] -75.9% | max response [9] -0.834% | max response [3] 9.53%

Cn1c(=O)n(-c2ccc(C(C)(C)C#N)cc2)c2c3cc(C#Cc4cccnc4)ccc3ncc21
active: Potency [1] 22.4 nM | Potency [2] 89.3 nM | Potency [3] 142 nM

CC(C)=CCC[C@](C)(O)[C@H]1CC[C@]2(C)[C@@H]1[C@H](O)CC1[C@@]3(C)CC[C@H](O)C(C)(C)[C@@H]3[C@@H](O[C@@H]3O[C@H](CO)[C@@H](O)[C@H](O)[C@H]3O[C@@H]3O[C@H](CO)[C@@H](O)[C@H](O)[C@H]3O)C[C@]12C (stereo not given in full)
inactive: max response [1] -7.72% | max response [2] -11.9% | max response [3] 3.39%

CCNC(=O)Nc1ccc(-c2nc3c(c(N4CCOC[C@@H]4C)n2)CCN(c2ncccn2)C3)cc1
active: Potency [1] 259 nM | Potency [2] 184 nM | Potency [3] 291 nM

CC(=O)C=C=C1C(C)(C)CC(O[C@@H]2O[C@H](CO)[C@@H](O)[C@H](O)[C@H]2O)CC1(C)O (stereo not given in full)
inactive: outcome [1] | outcome [2] | max response [3] 0.592%

COC(=O)N(C)c1c(N)nc(-c2nn(Cc3ccccc3F)c3ncccc23)nc1N
inactive: outcome [1] | max response [2] -0.877% | max response [3] 0.515%

Nc1nc(-n2cc(C(=O)O)c(=O)c3cc(F)c(N4CC(O)C4)c(Cl)c32)c(F)cc1F
inactive: max response [1] -9.26% | outcome [2] | max response [3] -18.7%

CC(=O)O[C@@H]1[C@@H](CO)O[C@@](CO)(O[C@H]2O[C@H](COC(=O)/C=C/c3ccccc3)[C@@H](O)[C@H](O)[C@H]2O)[C@H]1O
inactive: max response [1] -0.112% | max response [2] 0.799% | max response [9] -9.37% | outcome [3]

CC1(C)CC[C@]2(C(=O)O)CC[C@]3(C)C(=CCC4[C@@]5(C)CC[C@H](O[C@@H]6O[C@H](CO)[C@@H](O)[C@H](O)[C@H]6O[C@@H]6O[C@H](CO)[C@@H](O)[C@H](O)[C@H]6O)[C@@](C)(CO)C5CC[C@]43C)[C@@H]2C1 (stereo not given in full)
inactive: max response [1] -6.6% | max response [2] -6.18% | max response [3] 8.35%

Cc1oc2ccccc2c1CNC(=O)NCc1cccs1
inactive: max response [1] 1.28% | max response [2] -27.1% | max response [3] -11.8%

Cc1ccc(C(=O)N(CCCN)C(c2oc3cc(Cl)ccc3c(=O)c2Cc2ccccc2)C(C)C)cc1 (stereo not given)
inactive: max response [1] -42.6% | max response [2] -125%
active: Potency [3] 6.5 nM

NC(=O)Nc1cc(-c2cccc(F)c2)sc1C(=O)NC1CCCNC1 (stereo not given)
inactive: max response [1] -112% | max response [2] -108%
active: Potency [3] 580 nM

O=C1OCc2cc3cccc(O[C@@H]4O[C@H](CO)[C@@H](O)[C@H](O)[C@H]4O)c3c(O)c21
inactive: max response [1] 3.34% | max response [2] -24.4% | outcome [3]
